Test results reported in PubChem BioAssay (NCATS).
Results filed as inconclusive are left out. Where a call stands in place of a potency, no number is given. Activity calls are given as the source filed them. Calls follow the shape of the dose curve; as a rule, active = well fitted cell-killing curve with a large enough effect; inconclusive = small, poorly fitted or top-dose-only effect, or effect the other way; inactive = flat fitted curve, though single readings scatter. Where a SMILES comes first, the peptide text is derived from it. Bridges are numbered along the chain shown (N, C = ends). [ ]: non-standard residue; d: D form. The star is where a group is joined. X1 = CCC(C)C(N)C1=NC(C(=O)*)CS1; dOrn = NCCC[C@@H](N)C(=O)O

What follows are compounds tested on CASKI (assay: Primary qHTS to identify gynecologic anti-cancer compounds using libraries of approved drugs and bioactive compounds (AID 1345084; also: nearly all actives have a fitted effect of over 55% in size)). Conditions: Gynecologic cancer cell panel viability, ATPlite luminescence, 48 h; series mostly up to 57.5 µM.
How it was run: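 ATP-based viability (ATPlite), 1,000 cells/well, 16 h pre-incubation, 48 h compound at 37 C, 5% CO2, 15 min RT before read.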

Row | SMILES | Potency | activity change, negative = cytotoxicity
1 | OC[C@H]1O[C@@H](OC(CCCCc2ccc(O)cc2)CCc2ccc(O)cc2)[C@H](O[C@@H]2OC[C@](O)(CO)[C@H]2O)[C@@H](O)[C@@H]1O (stereo not given in full) | inactive | 
2 | C=C(C)[C@H]1C[C@@H](O)C(=C)CC[C@@H](O)C(=C)[C@@H](O)C1 | inactive | 
3 | CN1C(=O)c2ccccc2NC(=O)[C@]12O[C@@H]2c1cccc(O)c1 | inactive | 
4 | C=C1C(=O)O[C@H]2[C@H]1[C@@H](OC(=O)C(C)CO)C[C@@]1(C)[C@H](O)CCC(=O)[C@H]21 (stereo not given in full) | inactive | 
5 | N[C@@H](CC(=O)N1CCn2c(nnc2C(F)(F)F)C1)Cc1[nH]nc2c(F)c(F)ccc12 | inactive | 
6 | CC1=CC(=O)CC(C)(C)C1(O)CCC(C)O (stereo not given) | inactive | 
7 | O=C(O)Cc1nn(Cc2nc3cc(C(F)(F)F)ccc3s2)c(=O)c2nccnc12 | inactive | 
8 | CCOC(=O)[C@H](CCc1ccccc1)CC1(C(=O)N[C@H]2CCc3ccccc3N(CC(=O)O)C2=O)CCCC1 | inactive | 
9 | COc1cc(/C=C/C(=O)OC2[C@H](O)CC(O)(C(=O)O)C[C@H]2O)ccc1O (stereo not given in full) | inactive | 
10 | Cn1ccnc1CCOC(c1cc2nccc(C(=O)O)c2[nH]1)c1ccccc1Cl (stereo not given) | inactive | 
11 | C/C=C(\C)C(=O)O[C@H]1[C@H](O)[C@]2(COC(C)=O)[C@H](O)C[C@]3(C)C(=CCC4[C@@]5(C)CC[C@H](O[C@@H]6O[C@H](C(=O)O)[C@@H](O[C@@H]7O[C@H](CO)[C@@H](O)[C@H](O)[C@H]7O)[C@H](O)[C@H]6O[C@@H]6O[C@H](CO)[C@@H](O)[C@H](O)[C@H]6O)[C@](C)(CO)C5CC[C@]43C)[C@@H]2CC1(C)C (stereo not given in full) |  | 1.43% [at 11.6 µM] (inactive)
12 | CC1=CCC2C(C)(CO)CCCC2(CO)C1CO (stereo not given) | inactive | 
13 | COc1cccc2c1CCC[C@H]2CN(C)CCc1ccc2ccoc2c1 | inactive | 
14 | COC(=O)CC1(O)C(=O)Nc2ccccc21 (stereo not given) | inactive | 
15 | C=C1CCC2C(C)(C)C(O)CCC2(C)C1CCC(C)CCOC(=O)CCC(=O)O (stereo not given) | inactive | 
16 | CC(=O)O[C@H]1C[C@@H]2[C@]3(CC[C@]4(C)[C@@H](C5(C)CCC(C(C)(C)O)O5)[C@@H](O)C[C@@]24C)C[C@@]32CC[C@H](O[C@@H]3OC[C@@H](O)[C@H](O)[C@H]3O)C(C)(C)[C@H]12 (stereo not given in full) | inactive | 
17 | CCCCS(=O)(=O)Nc1ncnc(OCCOc2ncc(Br)cn2)c1-c1ccc(Br)cc1 | inactive | 
18 | C[C@@H]1O[C@@H](O[C@H]2[C@H](OC(=O)C34CCC(C)(C)CC3C3=CCC5C6(C)CC(O)C(O[C@@H]7O[C@H](CO)[C@@H](O)[C@H](O)[C@H]7O)C(C)(C(=O)O)C6CCC5(C)C3(CO)CC4)O[C@H](C)[C@H](O)[C@@H]2O)[C@H](O)[C@H](O)[C@H]1O[C@@H]1OC[C@@H](O)[C@H](O)[C@H]1O (stereo not given in full) |  | 8.6% [at 11.6 µM] (inactive)
19 | CC1NC(=O)C(Cc2c[nH]c3ccccc23)NC1=O (stereo not given) | inactive | 
20 | CC(=O)c1c(O)cc2cccc3c2c1CC(C)(O)O3 (stereo not given) | inactive | 

Row | SMILES | Potency | activity change, negative = cytotoxicity
21 | CC(C#N)C(C)O[C@@H]1O[C@H](CO)[C@@H](O)[C@H](O)[C@H]1O (stereo not given in full) | inactive | 
22 | CC(C)C(=O)O[C@@H]1[C@@H](O)[C@@H](O[C@H]2O[C@H](CO)[C@@H](O)[C@H](O)[C@H]2O)O[C@H](CO)[C@H]1O | inactive | 
23 | COc1ccccc1CC(C(=O)O)N(C)C(=O)c1ccccc1 (stereo not given) | inactive | 
24 | C/C(=C/CO)CC[C@@H]1[C@@]2(C)CCC[C@](C)(C(=O)O)C2CC[C@@]1(C)O (stereo not given in full) | inactive | 
25 | COc1cc(C(O)C(CO)Oc2ccc(CCCO[C@@H]3O[C@@H](C)[C@H](O)[C@@H](O)[C@H]3O)cc2OC)ccc1O (stereo not given in full) | inactive | 
26 | C[C@@H]1O[C@@H](O[C@H]2[C@H](O[C@H]3[C@H](O[C@H]4CC[C@@]5(C)C(CC[C@]6(C)C5CC=C5[C@@H]7CC(C)(C(=O)O)C[C@@H](O)[C@]7(C)CC[C@]56C)[C@@]4(C)CO)O[C@H](C(=O)O)[C@@H](O)[C@@H]3O)O[C@H](CO)[C@H](O)[C@@H]2O)[C@H](O)[C@H](O)[C@H]1O (stereo not given in full) |  | 2.76% [at 11.6 µM] (inactive)
27 | CC(=O)O[C@H]1[C@H](Oc2ccccc2COC(=O)C2(O)C=CCCC2=O)O[C@H](CO)[C@@H](O)[C@@H]1O (stereo not given in full) | inactive | 
28 | NC(=O)[C@H]1CCCCc2c1[nH]c1ccc(Cl)cc21 | inactive | 
29 | COc1ccc(/C=C/C(=O)O[C@H]2[C@@H]3C=CO[C@@H](O[C@@H]4O[C@H](CO)[C@@H](O)[C@H](O)[C@H]4O)[C@@H]3[C@@]3(CO)O[C@@H]23)cc1O | inactive | 
30 | COc1c(OC2OC(CO)C(O)C(O)C2O)ccc(O)c1C(=O)OCc1ccccc1O[C@@H]1O[C@H](CO)[C@@H](O)[C@H](O)[C@H]1O (stereo not given in full) | inactive | 
31 | CC1CCC2(C)C(CC(O)C(O)C23CO3)C1(C)CCC1=CC(=O)OC1O (stereo not given) | inactive | 
32 | CCC(C)C(N)C1=NC(C(=O)N[C@@H](CC(C)C)C(=O)N[C@H](CCC(=O)O)C(=O)N[C@H](C(=O)N[C@H]2CCCCNC(=O)[C@H](CC(N)=O)NC(=O)[C@@H](CC(=O)O)NC(=O)[C@H](Cc3cnc[nH]3)NC(=O)[C@@H](Cc3ccccc3)NC(=O)[C@H]([C@@H](C)CC)NC(=O)[C@@H](CCCN)NC2=O)[C@@H](C)CC)CS1 (stereo not given in full) (X1-L[dE]IK[dOrn]I[dF]H[dD]N; lactam 4-C) | inactive | 
33 | C[C@@]12C[C@]3(O)O[C@H](O1)[C@]1(COC(=O)c4ccccc4)[C@H]3C[C@@]12O[C@@H]1O[C@H](COC(=O)c2ccccc2)[C@@H](O)[C@H](O)[C@H]1O | inactive | 
34 | C=CC1C(O[C@@H]2O[C@H](CO)[C@@H](O)[C@H](O)[C@H]2O)OC=C(C(=O)OC)C1Cc1nccc2c1[nH]c1ccccc12 (stereo not given in full) | inactive | 
35 | Cc1c(-c2ccnn2C)cc(C(=O)NCc2ccc(S(C)(=O)=O)cn2)c(=O)n1-c1cccc(C(F)(F)F)c1 | inactive | 
36 | CCOc1ccc(C(Nc2ccccn2)c2ccc3ccc(C)nc3c2O)cc1C (stereo not given) | inactive | 
37 | CC(=O)c1c(O)cc2c(c1C)C(=O)CC(O)C2 (stereo not given) | inactive | 
38 | O=C(/C=C/c1ccc(O)cc1)OCC1=CC2OC(=O)C3=CO[C@@H](O[C@@H]4O[C@H](CO)[C@@H](O)[C@H](O)[C@H]4O)[C@H]1[C@@H]32 (stereo not given in full) | inactive | 
39 | CCC1CC2C(C)=CC3CCCCC3C2(C)C2(OC(=O)C(C)(O)OC2=O)O1 (stereo not given) | inactive | 
40 | CC12CCC3C(C)(C)C(O)CCC3(C)C1Cc1c(oc(C(=O)O)cc1=O)O2 (stereo not given) | inactive | 
